Experiment [1] in a line: antimalarial activity against Dd2 strain (AID 2302;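 active means growth inhibition above 50% at the single 2 µM test dose, taken to imply half-maximal potency below 2 µM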;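 further: 0% = DMSO untreated growth and 100% = chloroquine plus artemisinin killed control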). Particulars: P. falciparum Dd2 in RBCs, LDH growth readout, 72 h; at 2 µM; hits give high values.
A short description of experiment [2]: HepG2 cytotoxicity, primary screen, cytotoxicity control for P. falciparum antimalarial project, cell-based, ATP luminescence (AID 2303;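 active means inhibition above 50%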;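 further: 0% = DMSO wells and 100% = digitonin-killed cells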). The conditions noted are these: HepG2 viability, 24-48 h, at 10 µM, hits give high values.
The target of experiment [3] is L-lactate dehydrogenase (Plasmodium falciparum (isolate CDC / Honduras)) (UniProt Q27743). Kind of experiment: PfLDH activity inhibition – cell lysate, 3D7 strain, counter-screen for P. falciparum growth inhibition project (AID 2304).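 Further: 0% = vehicle and 100% = reference inhibitor.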 Particulars: P. falciparum 3D7 crude extract, LDH APAD/NBT absorbance; at 2 µM; hits give high values. For orientation: The purpose of a counterscreen is to sort out artefacts and off-target activity.
Sequence of L-lactate dehydrogenase (Plasmodium falciparum (isolate CDC / Honduras)) (Q27743 whole entry, looked up): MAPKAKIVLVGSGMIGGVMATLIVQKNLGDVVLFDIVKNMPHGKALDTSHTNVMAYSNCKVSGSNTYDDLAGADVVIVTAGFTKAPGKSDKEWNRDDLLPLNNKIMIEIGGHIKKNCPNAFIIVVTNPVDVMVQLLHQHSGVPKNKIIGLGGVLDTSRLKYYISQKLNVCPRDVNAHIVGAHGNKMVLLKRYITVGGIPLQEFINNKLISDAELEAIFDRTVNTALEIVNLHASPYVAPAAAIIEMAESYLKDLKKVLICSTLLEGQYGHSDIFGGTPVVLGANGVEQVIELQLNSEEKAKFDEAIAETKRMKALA

A short description of experiment [4]: inhibition of 3D7 malaria parasite growth – strain 3D7 (AID 2306).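 Further: 0% = DMSO wells and 100% = chloroquine plus artemisinin control wells.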 The conditions noted are these: P. falciparum 3D7 erythrocytic growth, LDH absorbance, 72 h; at 2 µM; hits give high values.
Experiment [5] addresses Calcium-dependent protein kinase 1 (Plasmodium falciparum (isolate 3D7)) (UniProt P62344). Kind of experiment: PfCDPK1 kinase inhibitors, biochemical, TCAMS library (AID 1159585; cut-off not given, nearly all actives have IC50 up to about 0.98 µM;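 further: inhibitors leave more ATP so luminescence rises with inhibition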). Particulars: recombinant PfCDPK1, Kinase-Glo ATP depletion luminescence. (In general: Kinase-Glo measures the ATP left after a reaction by luminescence.)
In experiment [6] the target is Plasmodium falciparum protein kinase 6 (PK6, PF3D7_1337100) (UniProt Q8IDW1). The experiment is described as follows: PfPK6 kinase inhibitors, biochemical, TCAMS library (AID 1159586). The conditions noted are these: recombinant PfPK6, Kinase-Glo ATP depletion luminescence.
Sequence of Plasmodium falciparum protein kinase 6 (PK6, PF3D7_1337100) (Q8IDW1 1-305): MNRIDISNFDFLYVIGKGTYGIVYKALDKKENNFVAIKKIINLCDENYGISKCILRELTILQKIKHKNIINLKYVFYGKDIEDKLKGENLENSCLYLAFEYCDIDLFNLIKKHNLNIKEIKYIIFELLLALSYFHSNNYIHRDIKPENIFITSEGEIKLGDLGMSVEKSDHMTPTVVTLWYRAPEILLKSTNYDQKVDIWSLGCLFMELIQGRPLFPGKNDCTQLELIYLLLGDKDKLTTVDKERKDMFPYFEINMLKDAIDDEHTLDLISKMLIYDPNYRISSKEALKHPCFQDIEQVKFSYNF
In experiment [7] the target is Protein kinase 7 (PK7), Plasmodium falciparum 3D7 (PF3D7_0213400) (UniProt Q7YTF7). The experiment is described as follows: inhibition of Plasmodium PK7 catalytic activity – biochemical, TCAMS antimalarial set, Kinase-Glo luminescence (AID 1159587). Particulars: recombinant PfPK7, Kinase-Glo ATP depletion luminescence.
Sequence of Protein kinase 7 (PK7), Plasmodium falciparum 3D7 (PF3D7_0213400) (Q7YTF7 1-343): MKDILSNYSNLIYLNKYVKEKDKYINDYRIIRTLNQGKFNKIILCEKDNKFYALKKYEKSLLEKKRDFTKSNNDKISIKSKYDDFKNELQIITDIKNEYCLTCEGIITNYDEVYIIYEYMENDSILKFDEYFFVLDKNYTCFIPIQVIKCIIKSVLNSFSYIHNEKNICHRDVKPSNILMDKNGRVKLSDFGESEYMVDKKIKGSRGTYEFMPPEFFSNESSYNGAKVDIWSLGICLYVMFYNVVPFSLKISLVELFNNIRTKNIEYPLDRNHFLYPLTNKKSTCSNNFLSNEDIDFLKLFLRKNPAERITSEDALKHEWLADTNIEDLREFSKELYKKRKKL
Experiment [8] addresses Calcium-dependent protein kinase 4 (Plasmodium falciparum (isolate 3D7)) (UniProt Q8IBS5). The experiment is described as follows: PfCDPK4 kinase inhibitors, biochemical, TCAMS library (AID 1159588; cut-off not given, nearly all actives have IC50 up to about 0.91 µM). Particulars: recombinant PfCDPK4, Kinase-Glo ATP depletion luminescence.

A word on the inhibition: it is the relative decrease from the control value, in per cent.

Structures are written as SMILES. A number with no mark means an inactive call. For some of these results: Entries with a potency or affinity are not part of this list. The source made the active and inactive calls. Unless noted, how the calls were made is not given here.

Sequence of Calcium-dependent protein kinase 4 (Plasmodium falciparum (isolate 3D7)) (Q8IBS5 whole entry, looked up): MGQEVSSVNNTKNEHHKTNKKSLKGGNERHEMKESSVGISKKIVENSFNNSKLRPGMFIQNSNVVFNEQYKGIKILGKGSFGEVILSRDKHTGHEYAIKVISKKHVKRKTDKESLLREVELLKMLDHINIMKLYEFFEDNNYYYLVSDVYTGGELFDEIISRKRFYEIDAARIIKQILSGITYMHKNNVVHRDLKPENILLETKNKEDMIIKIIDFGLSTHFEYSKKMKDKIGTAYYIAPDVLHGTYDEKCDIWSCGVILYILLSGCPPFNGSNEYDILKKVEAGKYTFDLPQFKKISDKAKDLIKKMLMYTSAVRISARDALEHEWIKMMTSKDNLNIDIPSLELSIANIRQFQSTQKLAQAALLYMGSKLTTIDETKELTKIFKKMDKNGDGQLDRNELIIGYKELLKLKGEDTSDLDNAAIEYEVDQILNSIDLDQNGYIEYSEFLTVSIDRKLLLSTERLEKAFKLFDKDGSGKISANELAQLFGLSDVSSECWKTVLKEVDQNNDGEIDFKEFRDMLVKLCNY
Sequence of Calcium-dependent protein kinase 1 (Plasmodium falciparum (isolate 3D7)) (P62344 whole entry, looked up): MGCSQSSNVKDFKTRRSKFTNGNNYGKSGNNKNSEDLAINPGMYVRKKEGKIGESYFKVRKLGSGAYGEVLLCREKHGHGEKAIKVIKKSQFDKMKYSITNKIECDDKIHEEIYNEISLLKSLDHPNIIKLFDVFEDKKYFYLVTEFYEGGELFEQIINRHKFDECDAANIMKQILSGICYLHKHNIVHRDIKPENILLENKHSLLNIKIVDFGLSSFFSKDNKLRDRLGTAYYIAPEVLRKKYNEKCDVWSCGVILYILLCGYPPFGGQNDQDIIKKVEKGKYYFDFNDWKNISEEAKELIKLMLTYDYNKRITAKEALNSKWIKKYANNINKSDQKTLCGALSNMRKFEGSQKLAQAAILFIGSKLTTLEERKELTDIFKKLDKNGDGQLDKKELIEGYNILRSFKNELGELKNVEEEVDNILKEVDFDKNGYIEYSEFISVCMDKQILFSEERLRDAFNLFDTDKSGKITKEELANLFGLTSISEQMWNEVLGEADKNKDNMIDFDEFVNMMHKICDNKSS

As for `CC(C)Cn1c(N)cc(=O)n(C)c1=O`, the growth inhibition in experiment [1] was 0%; in experiment [4], 100% (active). The inhibition in experiment [2] and in experiment [3] was 3% each time. Moreover, the result in experiment [5], in experiment [6], in experiment [7] and in experiment [8] was inactive.
In the case of `CC1CCC(C[C@@H](C(=O)N[C@H](C(=O)Nc2nccs2)[C@@H](C)O)[C@H](CCC(F)(F)F)N(O)C=O)CC1` (stereo not given in full), the growth inhibition in experiment [1] was 94% (active); in experiment [4], 95% (active). For the same compound, the inhibition is -8% in experiment [2] and 3% in experiment [3]. For the same compound, the result in experiment [5], in experiment [6], in experiment [7] and in experiment [8] was inactive.
For `Cc1cc(C(=O)OCC(=O)Nc2c(C)n(C)n(-c3ccccc3)c2=O)c(C)n1-c1ccc(F)cc1`, the growth inhibition in experiment [1] is 99% (active); in experiment [4], 100% (active). The figures for the inhibition in experiment [2] and in experiment [3] were -4% and -1%, respectively. For the same compound, the result in experiment [5], in experiment [6], in experiment [7] and in experiment [8] was inactive.
On to `Oc1ccc(CCNCCCCCCNCCc2ccc(Cl)c(Cl)c2)cc1O`, for which the growth inhibition in experiment [1] was 2%; in experiment [4] it was 101% (active). In addition, the results for the inhibition in experiment [2] and in experiment [3] were 21% and -1%, respectively. The result in experiment [5], in experiment [6], in experiment [7] and in experiment [8] was inactive.
For `CC(CCNc1c2ccccc2nc2ccccc12)N1CCN(C)CC1` (stereo not given), the growth inhibition in experiment [1] was -2%; in experiment [4], 101% (active). Besides, the inhibition in experiment [2] was 25%; in experiment [3] it was 5%. Besides, the outcome in experiment [5], in experiment [6], in experiment [7] and in experiment [8] was inactive.
As to `N#Cc1cccc(CN2CCCN(Cc3cccc(C(=O)Nc4ccc(Cl)cc4)c3)CC2)c1`, the values for the growth inhibition in experiment [1] and in experiment [4] were 9% and 82% (active), respectively. In addition, the inhibition in experiment [2] is 46%; in experiment [3], 1%. Besides, the result in experiment [5], in experiment [6], in experiment [7] and in experiment [8] was inactive.
Consider `O=C(/C=C/c1ccc(C(F)(F)F)cc1)N1CCc2cc3nccc(N4CCN5CCC[C@H]5C4)c3cc21`, for which the values for the growth inhibition in experiment [1] and in experiment [4] were 21% and 86% (active), respectively. Further, the inhibition in experiment [2] is -7%; in experiment [3] it was -1%. Besides, the outcome in experiment [5], in experiment [6], in experiment [7] and in experiment [8] was inactive.
For the compound `CN(C)CC1CCCN1Cc1ccccc1-c1cnn(C)c(=O)c1Oc1ccccc1F` (stereo not given), the growth inhibition was 27% in experiment [1] and 95% (active) in experiment [4]. The inhibition is 18% in experiment [2] and -1% in experiment [3]. In addition, the outcome in experiment [5], in experiment [6], in experiment [7] and in experiment [8] was inactive.
`CC(=O)N(C)C1CCN(Cc2ccc(-c3cccc(-c4nc5ccc(F)cc5[nH]4)c3)cc2)C1` (stereo not given): the results for the growth inhibition in experiment [1] and in experiment [4] were 79% (active) and 100% (active), respectively. Further, the inhibition in experiment [2] was 28%; in experiment [3], 6%. The outcome in experiment [5], in experiment [6], in experiment [7] and in experiment [8] was inactive.
For `Cc1cc(N[C@@H](CC(C)C)C(=O)NCc2cccc(F)c2)nc(Nc2ccccc2)n1`, the growth inhibition is 76% (active) in experiment [1] and 100% (active) in experiment [4]. The inhibition in experiment [2] was -5%; in experiment [3], 2%. The outcome in experiment [5], in experiment [6], in experiment [7] and in experiment [8] was inactive.
In the case of `OC1(c2ccc(Br)cc2)CCN(C2CCN(Cc3ccccc3)CC2)CC1`, the growth inhibition is 18% in experiment [1] and 100% (active) in experiment [4]. Moreover, the inhibition in experiment [2] and in experiment [3] was 8% each time. The outcome in experiment [5], in experiment [6], in experiment [7] and in experiment [8] was inactive.
For `O=C(/C=C/c1ccc(Cl)c(Cl)c1)NCCCCCN1CCC(C(=O)Nc2ccc(Cl)cc2)CC1`, the figures for the growth inhibition in experiment [1] and in experiment [4] were -1% and 100% (active), respectively. Also, the values for the inhibition in experiment [2] and in experiment [3] were 42% and 8%, respectively. Moreover, the result in experiment [5], in experiment [6], in experiment [7] and in experiment [8] was inactive.
As to `CC(C)(C)Nc1cc(C2CC2)nc(-c2ccccn2)n1`, the growth inhibition in experiment [1] is 75% (active); in experiment [4] it was 88% (active). The inhibition in experiment [2] is -2%; in experiment [3], -1%. Moreover, the result in experiment [5], in experiment [6], in experiment [7] and in experiment [8] was inactive.
As to `CCCCCCCN1CC[C@H](CC(=O)Nc2ccnc3ccc(OC)cc23)[C@@H](CC)C1`, the growth inhibition in experiment [1] is 75% (active); in experiment [4], 101% (active). The inhibition in experiment [2] was 14%; in experiment [3], -4%. The result in experiment [5], in experiment [6], in experiment [7] and in experiment [8] was inactive.
Regarding `CCCN(c1ccc(C(F)(F)F)cc1[N+](=O)[O-])S(=O)(=O)C(c1ccccc1)c1ccc(C(F)(F)F)cc1[N+](=O)[O-]` (stereo not given), the growth inhibition in experiment [1] was 49%; in experiment [4], 94% (active). Further, the inhibition was -11% in experiment [2] and 1% in experiment [3]. The result in experiment [5], in experiment [6], in experiment [7] and in experiment [8] was inactive.
As to `COc1cccc(C=CC(=O)N(CCN)Cc2ccccc2)c1`, the values for the growth inhibition in experiment [1] and in experiment [4] were -4% and 99% (active), respectively. Further, the inhibition is -14% in experiment [2] and -3% in experiment [3]. In addition, the outcome in experiment [5], in experiment [6], in experiment [7] and in experiment [8] was inactive.
For `OC(CNCc1cccc(Oc2ccc(Cl)cc2)c1)c1cccc(C(F)(F)F)c1` (stereo not given), the values for the growth inhibition in experiment [1] and in experiment [4] were 78% (active) and 94% (active), respectively. For the same compound, the figures for the inhibition in experiment [2] and in experiment [3] were -1% and 3%, respectively. In addition, the result in experiment [5], in experiment [6], in experiment [7] and in experiment [8] was inactive.
Turning to `N#Cc1cccc(NC(=O)Nc2ccc3c(c2)CN(Cc2c[nH]c4ncccc24)C3)c1`, the growth inhibition is 12% in experiment [1] and 99% (active) in experiment [4]. Also, the values for the inhibition in experiment [2] and in experiment [3] were 0% and 5%, respectively. For the same compound, the result in experiment [5], in experiment [6], in experiment [7] and in experiment [8] was inactive.
Turning to `COc1cc2nc(N3CCC(CCCC4CCNCC4)CC3)nc(NCc3ccccn3)c2cc1OC`, the growth inhibition in experiment [1] was 6%; in experiment [4], 101% (active). Further, the inhibition in experiment [2] was 2%; in experiment [3], 3%. The outcome in experiment [5], in experiment [6], in experiment [7] and in experiment [8] was inactive.
Turning to `CN(C)Cc1ccc(-c2ccc3ccnc(N)c3c2)cc1`, the growth inhibition in experiment [1] and in experiment [4] was 100% (active) each time. Also, the inhibition is 20% in experiment [2] and -1% in experiment [3]. The result in experiment [5], in experiment [6], in experiment [7] and in experiment [8] was inactive.

The record behind these values is PubChem BioAssay.
